Screening data deposited in PubChem BioAssay by The Scripps Research Institute Molecular Screening Center.
A selection: hits, their analogues and other compounds. The true share with any hit is near 2.9%.
LYPLA2 inh: blocks human lysophospholipase 2, a PME1 counter-screen | O95372 | recombinant LYPLA2, FP-Rh probe fluorescence polarization | inhibition, % at 5.9 µM | 320,000 tested, 0.38% active | AID 2177;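 active = inhibition above the screen-wide mean plus 3 SD, limit set per campaign, cut at about 26% in these data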
Target sequence (O95372 whole entry, looked up): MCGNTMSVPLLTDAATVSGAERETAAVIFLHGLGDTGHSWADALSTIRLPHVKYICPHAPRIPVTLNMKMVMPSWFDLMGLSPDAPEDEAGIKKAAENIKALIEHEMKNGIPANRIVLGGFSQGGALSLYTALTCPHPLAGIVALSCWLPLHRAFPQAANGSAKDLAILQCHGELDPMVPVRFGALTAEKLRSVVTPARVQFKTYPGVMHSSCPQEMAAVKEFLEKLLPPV
PAFAH1B2 FP inh: inhibitors of human PAFAH1B2; P68402; recombinant PAFAH1B2, FP-rhodamine activity probe, fluorescence polarization; inhibition, % at 3.39 µM; 340,000 tested, 1.2% active;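 active = inhibition above the mean of all tested compounds plus 3 SD, cut at about 24% in these data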
PAFAH2 FP inh: inhibitors of human PAFAH2. inhibition, % at 3.39 µM. 340,000 tested, 0.99% active. Q99487. AID 492956. recombinant PAFAH2, FP-rhodamine activity probe, fluorescence polarization;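 active = inhibition above the mean over all tested compounds plus 3 SD, cut at about 30% in these data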;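 also: inhibitors block probe labeling of enzyme so polarization drops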
PAFAH1B3 FP inh: inhibitors of human PAFAH1B3; inhibition, % at 3.39 µM; recombinant PAFAH1B3, FP-rhodamine probe, fluorescence polarization; 340,000 tested, 0.28% active; AID 492972; Q15102;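 active = inhibition above the screen-wide average of all tested compounds plus 3 SD, cut at about 25% in these data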
Target sequence (Q15102 whole entry, looked up): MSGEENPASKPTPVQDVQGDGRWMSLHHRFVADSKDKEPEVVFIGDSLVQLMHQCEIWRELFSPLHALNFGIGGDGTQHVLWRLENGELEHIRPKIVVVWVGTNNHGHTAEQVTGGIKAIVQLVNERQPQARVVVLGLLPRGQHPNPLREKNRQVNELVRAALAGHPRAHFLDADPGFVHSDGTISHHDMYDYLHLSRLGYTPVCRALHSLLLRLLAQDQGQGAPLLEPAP
LYPLA1 counter: LYPLA1 (human) inhibition in PME1 counter-screen. O75608. recombinant LYPLA1, FP-Rh probe fluorescence polarization. inhibition, % at 5.9 µM. 320,000 tested, 0.16% active;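 active = inhibition above the mean of all tested compounds plus 3 SD, set per campaign, cut at about 14% in these data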;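 also: inhibitors block serine hydrolase probe labeling of LYPLA1 so polarization falls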
Target sequence (O75608 whole entry, looked up): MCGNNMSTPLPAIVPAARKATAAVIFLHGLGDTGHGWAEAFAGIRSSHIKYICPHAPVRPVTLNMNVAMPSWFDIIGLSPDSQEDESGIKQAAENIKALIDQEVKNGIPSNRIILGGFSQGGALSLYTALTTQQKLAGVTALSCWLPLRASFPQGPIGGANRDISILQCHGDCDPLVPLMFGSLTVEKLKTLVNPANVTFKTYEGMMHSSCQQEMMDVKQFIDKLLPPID
pPAFAH FP inh: pPAFAH (human) enzyme inhibition | Q13093 | recombinant pPAFAH, FP-rhodamine probe fluorescence polarization | inhibition, % at 3.39 µM | 330,000 tested, 1.5% active | AID 463082;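 active = inhibition above the mean inhibition across the screen plus 3 SD, cut at about 25% in these data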;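 also: inhibitors block binding of the rhodamine activity-based probe so polarization drops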
Each line names hits and unclear results; the compound was inactive in the other large screens.

COc1cc(C=O)ccc1OCCSc1ccc(C)cc1	PAFAH1B2 FP inh 35
O=C1CC(c2cccc(Cl)c2)c2cc3c(cc2N1)CCC3 (stereo unspecified)	pPAFAH FP inh 28
O=[N+]([O-])c1ccccc1/C=C/C=N/n1c(-c2ccc(Cl)cc2)n[nH]c1=S	pPAFAH FP inh 26.9
O=C1/C(=C/c2ccccc2[N+](=O)[O-])COc2ccccc21	none
CCCc1nc2c(=O)n(C)c(=O)nc-2n(C)n1	PAFAH1B2 FP inh 35.6, PAFAH2 FP inh 60.1, PAFAH1B3 FP inh 78.5 (no result: LYPLA2 inh, LYPLA1 counter, pPAFAH FP inh)
Cc1ccc(CSC2=Nc3sccc3C3=NC(=O)CN23)cc1	pPAFAH FP inh 27
COC(=O)c1cc(CNC(=O)CCCSc2ccccc2)ccc1OC	none (no result: LYPLA2 inh, LYPLA1 counter, pPAFAH FP inh)
O=C(COc1ccc(S(=O)(=O)N2CCOCC2)cc1)Nc1ccccc1C(F)(F)F	none
Cc1csc(NC(=O)c2cc(=O)[nH]c3ccc(S(=O)(=O)N4CCOCC4)cc23)n1	none
CCOC(=O)Cc1csc(NC(=O)CSc2nc(-c3ccccc3)c(C#N)c(=O)[nH]2)n1	PAFAH1B2 FP inh 65.1
CCCCCCN(C(=O)CCCCCN1C(=O)NC(c2ccc(-c3ccccc3)cc2)C(C(=O)OCc2ccccc2)=C1C)C(C)C(=O)NCCCC (stereo unspecified)	pPAFAH FP inh 28 (no result: PAFAH1B2 FP inh, PAFAH2 FP inh, PAFAH1B3 FP inh)
Cc1cc(C)n(-c2ccc(C(=O)OCC(=O)Nc3ccccc3[N+](=O)[O-])cc2)n1	none
COc1cccc(NC(=O)CN(C)C(=O)c2cccnc2Nc2cccc(C(F)(F)F)c2)c1	none
COCC(=O)OCC(=O)Nc1ccccc1-c1ccccc1	none
CCOC(=O)C1CCN(c2nc(C)cc(C)c2C#N)CC1	none
CCOC(=O)c1ccc(Nc2ncnc3nc[nH]c23)cc1	none
Cc1ccc(NCC(=O)N/N=C/c2cc(O)ccc2[N+](=O)[O-])cc1	pPAFAH FP inh 30 (no result: PAFAH1B2 FP inh, PAFAH2 FP inh, PAFAH1B3 FP inh)
COc1ccccc1-n1cnc2cc(NS(=O)(=O)c3ccc(Br)cc3)ccc21	PAFAH1B2 FP inh 25
COc1cccc(C2CC(=O)Nc3cc4c(cc32)CCC4)c1 (stereo unspecified)	pPAFAH FP inh 32
Cc1ccc(S(=O)(=O)/N=C2\C=C(Nc3cccc(C(=O)O)c3)C(=O)c3ccccc32)cc1	PAFAH1B2 FP inh 36, PAFAH2 FP inh 51, PAFAH1B3 FP inh 65
O=C(O)c1cccc(NC2=C(N3CCOCC3)C(=O)c3ccccc3C2=O)c1	none
COc1ccccc1NC1=C(NC(C)=O)C(=O)c2ccccc2C1=O	none (no result: LYPLA2 inh, LYPLA1 counter, pPAFAH FP inh)
O=S(=O)(Nc1cccnc1)c1ccc(Cl)c(C(F)(F)F)c1	PAFAH1B2 FP inh 26
O=C(CCc1ccccc1)NC(=S)Nc1cccc(C(=O)O)c1	none
Clc1cccc(Cl)c1CSc1nnc(/C=C/c2ccccc2)o1	none
Cc1cccc(OCC(=O)OCC(=O)N2CCN(C(=O)c3ccco3)CC2)c1C	pPAFAH FP inh 26.9
O=S(=O)(c1cccc(F)c1)N1CCc2sccc2C1c1ccc(OC(F)(F)F)cc1 (stereo unspecified)	none (no result: PAFAH1B2 FP inh, PAFAH2 FP inh, PAFAH1B3 FP inh)
C[C@H](CO)N1C[C@H](C)[C@@H](CN(C)C(=O)Nc2ccccc2)Oc2c(NC(=O)Nc3ccc(C(F)(F)F)cc3)cccc2C1=O	PAFAH1B2 FP inh 35.9 (no result: LYPLA2 inh, LYPLA1 counter)
Cc1ccnc(NC(=O)CCC(=O)N(CC(=O)NC(C)(C)C)c2ccc3c(c2)OCCO3)c1	none
c1ccc(C(c2ccccc2)c2ccn[nH]2)cc1	PAFAH1B2 FP inh 27.1
O=C(NCc1ccco1)C1OCCc2ccccc21 (stereo unspecified)	none
CCCCc1nnc(NC(=O)CCSc2ccccc2)s1	none
O=C(NC1CCCCCC1)c1cc2n(n1)C(C(F)(F)F)CC(c1ccco1)N2 (stereo unspecified)	pPAFAH FP inh 33.5
COCc1cc(=O)n2[nH]cc(-c3ccccc3)c2n1	none
Cc1ccc(S(=O)(=O)N2[C@@H](c3cccc(Cl)c3)C(C(=O)O)=CC[C@H]2c2cccs2)cc1	PAFAH1B2 FP inh 27
CCN(CCn1cccn1)C(=O)C1CCC(=O)N(CC2CCCCC2)C1 (stereo unspecified)	none
COc1ccccc1C(=O)NCC(=O)NCCC(c1ccccc1)c1ccccc1	none
CS(=O)(=O)N(CC(=O)NCCSc1ccc(Cl)cc1)c1ccc2c(c1)OCO2	PAFAH1B2 FP inh 25
O=C(Cn1cncn1)N/N=C/c1cccnc1	none
Cc1ccc(C(O)CN2C3=NCCN3c3ccccc32)cc1 (stereo unspecified)	none
COc1ccc(C(=O)N(C)C2CCCc3ccccc32)cc1OC1CCN(C(C)C)CC1 (stereo unspecified)	none
CCn1c(SCC(=O)c2ccc3c(c2)Cc2ccccc2-3)nnc1-c1ccc(N)cc1	none
O=C(NNc1ccccc1[N+](=O)[O-])Nc1ccc(F)cc1	none
CCOC(=O)CSc1ncc(-c2ccc([N+](=O)[O-])cc2)[nH]1	pPAFAH FP inh 31
CC1(OC(=O)c2ccco2)C(=O)C=C2C=C(c3ccc(C#N)cc3)OC=C2C1=O (stereo unspecified)	pPAFAH FP inh 52 (no result: PAFAH1B2 FP inh, PAFAH2 FP inh, PAFAH1B3 FP inh)
CC(=O)Nc1ccc(C23CC4CC(CC(C4)C2)C3)cc1	PAFAH1B2 FP inh 25.5
COc1ccc(NC(=O)CCC(=O)OCC(=O)c2ccc(Oc3ccc([N+](=O)[O-])cc3)cc2)cc1	LYPLA2 inh 26
O=C(CN1CCc2ccccc21)NC(=O)NCc1ccco1	none
C[C@H](CO)N1C[C@H](C)[C@@H](CN(C)C(=O)Nc2ccccc2)Oc2c(NC(=O)Nc3ccccc3)cccc2C1=O	none (no result: LYPLA2 inh, LYPLA1 counter)
Cc1nc2[nH]c(=O)n(O)c(=O)c2s1	none (no result: LYPLA2 inh, LYPLA1 counter, pPAFAH FP inh)
O=C(Cc1cccs1)NNC(=S)NCc1ccc(Cl)cc1	PAFAH1B2 FP inh 55.1
O=C(NNc1ccccc1)C(=O)N1CCCCC1	none
CCC1(C)CC(c2csc(N)n2)CCO1 (stereo unspecified)	none
COC(=O)c1cccc(NC(=O)c2nn(C(C)C)c(=O)c3ccccc23)c1	pPAFAH FP inh 24.9
COC(=O)Cc1c(O)ccn(Cc2ccc(Cl)c(Cl)c2)c1=O	PAFAH1B2 FP inh 28.2
C[C@@H]1CN(S(=O)(=O)C(C)(C)C)[C@@H](CCO)/C1=C\c1ccccc1	none (no result: LYPLA2 inh, LYPLA1 counter, pPAFAH FP inh)
O=C1[C@@H]2Cc3c([nH]c4ccccc34)C(c3ccc(Cl)cc3)N2C(=O)CN1CCO (stereo partly specified)	none
CC1(C)C(=O)N(c2ccccc2)C1c1ccccc1O (stereo unspecified)	PAFAH1B2 FP inh 52
CCOc1ccc(NC(=O)CN(C)C(=O)c2cc(-c3ccco3)nc3ccccc23)cc1OCC	none (no result: LYPLA2 inh, LYPLA1 counter, pPAFAH FP inh)
CCCN(C(=O)COC(=O)CSc1ccc([N+](=O)[O-])cc1)C1CCS(=O)(=O)C1 (stereo unspecified)	none
Cc1c(NC(=O)C23CC4CC(CC(C)(C4)C2)C3)c(=O)n(-c2ccccc2)n1C	PAFAH1B2 FP inh 35, PAFAH2 FP inh 50
O=C(Oc1ccc(C(=S)N2CCOCC2)cc1)c1ccccc1	none
O=C(C[C@H]1C/C=C\CC[C@H](Cc2ccc(F)cc2)C(=O)OC[C@H]2CCCN2C1=O)N[C@@H](CO)Cc1ccccc1	pPAFAH FP inh 26.6 (no result: LYPLA2 inh, LYPLA1 counter)
O=Cc1ccc(C(=O)OCC(=O)Nc2ccc(F)cc2F)cc1	PAFAH2 FP inh 47
